Compounds with a hit are over-represented: about 6.7% of the library has one in this group of screens.
MCF10A rereplic = DNA re-replication induction in MCF 10a cells; MCF 10A DNA re-replication, Hoechst nuclear intensity, 48 h; Potency, µM (highest dose often 46.1 µM), actives largely listed as activators; actives 2.9% (n = 350,000); AID 624296; further: nearly all actives have a fitted effect of over 50% in size
KB-3-1 tox = KB-3-1 parental cell cytotoxicity; KB-3-1 viability, CellTiter-Glo ATP luminescence, 72 h; Potency, µM (titrated, usually from 46.1 µM), usual class: cytotoxic; actives 1.4% (n = 400,000); AID 1347075; further: nearly all actives have a fitted effect of over 60% in size
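Parental KB-3-1 viability, qHTS format: 72 h compound exposure, 37 °C; CellTiter-Glo; media-only wells and DMSO plates as controls; concentration-effect fits on corrected data.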
SW480 rereplic = induces DNA re-replication in SW480 colon adenocarcinoma cells | SW480 DNA re-replication, Hoechst DNA content imaging, 48 h | Potency, µM (doses to about 46.1 µM), hits mostly activators | actives 1.8% (n = 340,000) | AID 624297; further: nearly all actives have a fitted effect of over 55% in size
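Image-based DNA-content assay: after two days of treatment, nuclei were labelled with the DNA dye Hoechst and imaged, and hits were compounds raising the count of nuclei showing high fluorescence intensity.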
KB-V1 cytotox = kills drug-selected multidrug resistant KB-V1 cells; KB-V1 MDR cells viability, CellTiter-Glo, 72 h; Potency, µM (series often up to 46.1 µM), most hits filed as cytotoxic; actives 3.4% (n = 400,000); AID 1347076; further: nearly all actives have a fitted effect of over 60% in size
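Potencies derive from concentration-effect curves fitted to normalized luminescence (CellTiter-Glo) of KB-V1 cells treated for 72 h at 37 degrees C in phenol-red-free DMEM containing 10% FBS.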
PINK1 expr mod = PINK1 expression modulation | PINK1 immunofluorescence, high-content cytometry, 24 h | actives 0.2% (n = 410,000) | AID 624263 | Potency, µM (series often up to 76.6 µM), usual class: activators; active means well fitted activation curve with a large enough effect; inconclusive means small, poorly fitted or top-dose-only effect; cell line not stated here; further: nearly all actives have a fitted effect of over 65% in size
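Compound titrations (5 concentrations, 24 h) on a stable cell line; DMSO and CCCP controls. Endpoint: fixed-cell PINK1 immunofluorescence with mitochondrial, cell and nuclear markers, scanned by microplate cytometer.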
A number is an active result; ! = a repeat was not active. Unless noted, the call rests on the fitted dose curve; in most records, active means well fitted curve in the direction sought with a large enough effect; inconclusive means small, poorly fitted or top-dose-only effect, or another doubt; inactive means no such curve, though single readings can be large; an effect the other way counts as inactive or inconclusive.

How did Cc1cccc(NC(=O)c2sc3nc4c(c(-c5cccs5)c3c2N)CN(C)CC4)c1 do in these assays?
MCF10A rereplic: 16.4µM; KB-3-1 tox: inactive; SW480 rereplic: inconclusive; KB-V1 cytotox: inactive; PINK1 expr mod: inactive

Results for Cc1ccsc1C(=O)NN=C1CCCCCC1 ?
MCF10A rereplic: inactive; KB-3-1 tox: inactive; SW480 rereplic: inactive; KB-V1 cytotox: inconclusive; PINK1 expr mod: inactive

Results for COC(=O)c1c(Oc2ccc(OC)cc2)nnc(-c2ccccc2)c1-c1ccccc1 ?
KB-3-1 tox: inactive; KB-V1 cytotox: inactive; PINK1 expr mod: inactive

How did COc1ccccc1C1CC(c2ccco2)=NN1c1ccccc1 (configuration not stated) do in these assays?
MCF10A rereplic: inconclusive; KB-3-1 tox: inactive; SW480 rereplic: inconclusive; KB-V1 cytotox: inactive; PINK1 expr mod: inactive

What do the screens show for `CS(=O)(=O)c1nc([N+](=O)[O-])nn1CCCc1ccccc1`?
MCF10A rereplic: 4.6µM; KB-3-1 tox: 26µM; SW480 rereplic: inactive; KB-V1 cytotox: inconclusive; PINK1 expr mod: inactive

How did N#CC(c1ccccc1)N(CCCCl)C(=O)c1ccccc1 (configuration not stated) do in these assays?
MCF10A rereplic: inconclusive; KB-3-1 tox: inactive; SW480 rereplic: 15µM; KB-V1 cytotox: inactive; PINK1 expr mod: inactive

How did CCS(=O)(=O)c1ccc(C=NNc2nc3ccccc3o2)cc1 do in these assays?
MCF10A rereplic: inactive; KB-3-1 tox: inactive; SW480 rereplic: inactive; KB-V1 cytotox: 18µM; PINK1 expr mod: inactive

Results for CC1=C(C(=O)Nc2cccnc2)C(c2ccccc2)n2nc(-c3ccc(O)cc3)nc2N1 (configuration not stated) ?
KB-3-1 tox: inactive; KB-V1 cytotox: inactive; PINK1 expr mod: inactive

What do the screens show for `Cc1ccc2nc3c(cc(C(=O)NC4CCCCC4)c(=N)n3C3CCCCC3)c(=O)n2c1`?
MCF10A rereplic: inconclusive; KB-3-1 tox: inconclusive; SW480 rereplic: 18µM; KB-V1 cytotox: inconclusive; PINK1 expr mod: inactive

What do the screens show for `CCc1nn(CC(=O)NCCc2ccc(OC)cc2OC)c(=O)c2cc3sccc3n12`?
PINK1 expr mod: inactive

Results for Cc1ccc(C)c(OCc2cc(C(=O)N3CCOCC3)no2)c1 ?
MCF10A rereplic: 18µM; KB-3-1 tox: inactive; SW480 rereplic: inactive; KB-V1 cytotox: inactive; PINK1 expr mod: inactive

Results for COc1ccc(C(C)(C)C)cc1NC(=O)c1cc(S(=O)(=O)N(C)C)ccc1N1CCCC1 ?
MCF10A rereplic: inactive; KB-3-1 tox: inactive; SW480 rereplic: inactive; KB-V1 cytotox: 23µM; PINK1 expr mod: inactive

What do the screens show for `CCCCc1cc(=O)oc2cc(C)c3c(C)coc3c12`?
KB-3-1 tox: inactive; KB-V1 cytotox: inactive; PINK1 expr mod: inactive

What do the screens show for `CCc1sc(Nc2cccc(C)c2C)nc1-c1cc2cccc(OC)c2oc1=O`?
KB-3-1 tox: inactive; KB-V1 cytotox: inactive; PINK1 expr mod: inactive

Results for COc1ccc(CN2CCCC(n3cc(C(=O)N4CCCCC4)nn3)C2)c(OC)c1 (configuration not stated) ?
PINK1 expr mod: inactive

How did O=C(c1ccc(Cl)cc1)N1CCN(c2ccc([N+](=O)[O-])c(NCc3cccnc3)c2)CC1 do in these assays?
MCF10A rereplic: inactive; KB-3-1 tox: inactive; SW480 rereplic: inactive; KB-V1 cytotox: 20.6µM; PINK1 expr mod: inactive

How did CCCCNc1c(-c2ccc(SC3CCCCC3)cc2)nc2cnccn12 do in these assays?
MCF10A rereplic: inconclusive; KB-3-1 tox: inactive; SW480 rereplic: inconclusive; KB-V1 cytotox: 37.2µM!; PINK1 expr mod: inactive

Results for Cc1ccc(N2C(=O)c3ccccc3NC2(C(=O)O)c2ccccc2)cc1Cl (configuration not stated) ?
MCF10A rereplic: inactive; KB-3-1 tox: inactive; SW480 rereplic: inactive; KB-V1 cytotox: inactive; PINK1 expr mod: inactive

How did O=c1[nH]c(/C=C/c2ccccc2Cl)nc2ccccc12 do in these assays?
MCF10A rereplic: inactive; KB-3-1 tox: inconclusive; SW480 rereplic: 18.4µM; KB-V1 cytotox: inactive; PINK1 expr mod: inactive

How did COc1ccccc1C(=O)Nc1c(C(=O)N2CCN(c3ccccc3F)CC2)oc2ccccc12 do in these assays?
KB-3-1 tox: inactive; KB-V1 cytotox: inactive; PINK1 expr mod: inactive

Results for CC1CCCCN1C(=O)CSc1nc2ccsc2c(=O)n1Cc1ccccn1 (configuration not stated) ?
MCF10A rereplic: inactive; KB-3-1 tox: inactive; SW480 rereplic: inactive; KB-V1 cytotox: 18.4µM; PINK1 expr mod: inactive

What do the screens show for `COc1ccccc1N1CCN(C(=O)c2ccc3[nH]c(C)c(C)c3c2)CC1`?
MCF10A rereplic: inconclusive; KB-3-1 tox: 1.6µM; SW480 rereplic: 2.3µM; KB-V1 cytotox: 4.6µM; PINK1 expr mod: inactive

Results for Nc1[nH]c(=O)nc2nnsc12 ?
KB-3-1 tox: inconclusive; KB-V1 cytotox: inactive; PINK1 expr mod: inactive

How did CCOc1ccc(NC(=O)CSc2nnc3c(C)cc4ccccc4n23)cc1 do in these assays?
KB-3-1 tox: inactive; KB-V1 cytotox: inactive; PINK1 expr mod: inactive

What do the screens show for `COc1ccc(CNC(=O)C(=O)NCC(c2cccnc2)N2CCN(c3ccccc3)CC2)cc1` (configuration not stated)?
KB-3-1 tox: inconclusive; KB-V1 cytotox: inactive; PINK1 expr mod: inactive

How did COc1ccc(-c2nc3c(c4nnc(SC(C)C(=O)Nc5ccc(C)cc5)n24)COC(C)(C)C3)cc1 (configuration not stated) do in these assays?
MCF10A rereplic: inactive; KB-3-1 tox: inactive; SW480 rereplic: inactive; KB-V1 cytotox: inactive; PINK1 expr mod: inactive

Results for CCOC(=O)c1cccc(NS(=O)(=O)c2cc(Br)cc3c2N(C(=O)C2CC2)CC3)c1 ?
KB-3-1 tox: 21µM; KB-V1 cytotox: inactive; PINK1 expr mod: inactive

Results for COc1ccccc1CNC(=O)COC(=O)Cn1cnc2ccccc21 ?
MCF10A rereplic: 0.82µM; KB-3-1 tox: inactive; SW480 rereplic: inconclusive; KB-V1 cytotox: inactive; PINK1 expr mod: inactive

What do the screens show for `O=C(Nc1cccc(NC(=O)c2cccs2)c1)c1ccc([N+](=O)[O-])o1`?
MCF10A rereplic: inactive; KB-3-1 tox: 16.4µM; SW480 rereplic: inconclusive; KB-V1 cytotox: inconclusive; PINK1 expr mod: inactive

Results for COc1ccc(CNC(=O)CNC(c2ccccc2)c2ccccc2)cc1OC ?
MCF10A rereplic: inactive; KB-3-1 tox: inactive; SW480 rereplic: inactive; KB-V1 cytotox: 8.2µM; PINK1 expr mod: inactive

How did COc1ccccc1CCNC(=O)C(=O)NCC(c1cccs1)S(=O)(=O)c1ccc(C)cc1 (configuration not stated) do in these assays?
KB-3-1 tox: inactive; KB-V1 cytotox: inactive; PINK1 expr mod: inactive

Results for CCc1ccc(N=C2NC(=O)/C(=C/c3ccc(OCC(=O)O)c(OC)c3)S2)cc1 ?
MCF10A rereplic: inactive; KB-3-1 tox: inactive; SW480 rereplic: inactive; KB-V1 cytotox: inactive; PINK1 expr mod: inactive

Results for COc1ccccc1[C@H]1C(c2cccc(Cl)c2)=NN(c2ccccc2)[C@@H]1CO ?
MCF10A rereplic: inconclusive; KB-3-1 tox: inactive; SW480 rereplic: inconclusive; KB-V1 cytotox: inactive; PINK1 expr mod: inactive

How did N#Cc1ncc(Br)cn1 do in these assays?
PINK1 expr mod: inactive

What do the screens show for `Cn1c(CCCOc2ccc(Cl)cc2Cl)nnc1SCC(=O)Nc1cccc(F)c1`?
MCF10A rereplic: inconclusive; KB-3-1 tox: inactive; SW480 rereplic: inactive; KB-V1 cytotox: inactive; PINK1 expr mod: inactive
